Values joined by “and” are separate entries in the source; they are usually repeats but may differ in a detail not shown here. Equal values may be shown once. Records with an inconclusive call do not appear. Entries that show only a call come without a potency. Some structures have more than one record in an assay (separate samples or runs), and their calls can disagree. Active and inactive are the calls of the source. Unless noted, calls come from the whole dose curve; as a rule, active = well fitted curve in the direction sought with a large enough effect in the repeat runs; inconclusive = weak or mixed curves; inactive = no such curve, though single readings can be large; an effect the other way counts as inactive or inconclusive.
Tests used:
[1] = qHTS assay for small molecule agonists of the p53 signaling pathway (AID 651631; calls by dose curve; note: nearly all actives have a fitted effect of over 15% in size; note: potency is the fitted concentration of half-maximal effect)
Method in brief: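 Read-out is beta-lactamase FRET fluorescence measured 2 h after substrate addition at room temperature, in HCT-116 cells with a p53 response element-driven reporter exposed to compounds for 16 h at 37 °C.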

[2] = qHTS assay for small molecules that induce genotoxicity in human embryonic kidney cells expressing luciferase-tagged ATAD5 (AID 651632); note: nearly all actives have a fitted effect of over 15% in size; note: potency is the fitted concentration of half-maximal effect
Method in brief: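 Cells were seeded at 2,000 per well, dosed with compound, and incubated 16 hr at 37C in 5% CO2. Luciferase activity was then quantified after a 30 min room-temperature incubation with Amplite.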

[3] = qHTS assay for small molecule agonists of the p53 signaling pathway - cell viability (AID 651633; calls by dose curve; note: nearly all actives have a fitted effect of over 30% in size; note: potency is the fitted concentration of half-maximal effect)
Method in brief: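 Viability counter-read: CellTiter-Glo luminescence (30 min, room temperature) in the same p53RE-bla plates. These plates had been exposed to compounds for 16 h at 37 C.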

[4] = qHTS assay for small molecules that induce genotoxicity in human embryonic kidney cells expressing luciferase-tagged ATAD5 - cell viability (AID 651634; calls by dose curve; note: nearly all actives have a fitted effect of over 25% in size; note: potency is the fitted concentration of half-maximal effect)
Method in brief: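 Cells (HEK293T, luciferase-tagged ATAD5) are seeded at 2,000 per well, dosed with compound or DMSO vehicle, and incubated 15.5 hr at 37C and 5% CO2. CellTiter-Fluor is added for 30 min before fluorescence is measured.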

[5] = qHTS assay for small molecule disruptors of the mitochondrial membrane potential - cell viability (AID 720634; calls by dose curve; note: nearly all actives have a fitted effect of over 20% in size; note: potency is the fitted concentration of half-maximal effect)
Method in brief: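 Cytotoxicity was measured by ATP quantitation in HepG2 wells that had first been treated with compound for 1 hr and stained with m-MPI dye; CellTiter-Glo incubation was 30 min at room temperature.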

[6] = qHTS assay for small molecule disruptors of the mitochondrial membrane potential (AID 720635); note: potency is the fitted concentration of half-maximal effect
Method in brief: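 Mitochondrial membrane potential tracked with Mito-MPS dye, red aggregates (ex 540/em 590 nm) against green monomers (ex 490/em 535 nm). Compound treatment 1 hr at 37C, dye 30 min in HepG2.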

[7] = qHTS assay to test for compound auto fluorescence at 590 nm (red) in HepG2 cells (AID 720674)
Method in brief: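 We screened compounds on adherent HepG2 cells, incubating them for an hour at 37 C in 5% CO2 before reading emission at 590 nm under 540 nm excitation; values reflect equivalence to Rose Bengal sodium fluorescence.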

[8] = qHTS assay to test for compound auto fluorescence at 535 nm (green) in HepG2 cells (AID 720675)
[9] = qHTS assay to test for compound auto fluorescence at 460 nm (blue) in HEK293 cells (AID 720678)
Method in brief: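 Blue read-out at excitation 405 nm and emission 460 nm follows overnight compound exposure of HEK293 cells at 37C in 5% CO2. Activity is given as auto fluorescence equivalency to triamterene.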

[10] = qHTS assay to test for compound auto fluorescence at 590 nm (red) in HEK293 cells (AID 720679)
Method in brief: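 Red channel, Ex/Em 540/590nm; signal expressed as equivalency to Rose Bengal sodium. HEK293, 2,000 cells/well, 10% dialyzed FBS; 23 nL compound pinned after 4-5 hr attachment; overnight 37C/5% CO2 before reading.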

| SMILES | Potency [1] | Potency [2] | Potency [3] | Potency [4] | Potency [5] | Potency [6] | outcome [7] | outcome [8] | outcome [9] | outcome [10] |
| --- | --- | --- | --- | --- | --- | --- | --- | --- | --- | --- |
| CC(C)Cc1ccc(C(C)C(=O)O)cc1 (configuration not stated) | inactive | inactive | inactive | inactive | inactive | inactive | inactive | inactive | inactive | inactive |
| CCCCCCCCOc1ccc(C(=O)c2ccccc2)c(O)c1 | inactive | inactive | inactive | inactive | inactive | inactive and 61.1 µM (active) | inactive | inactive | inactive | inactive |
| COc1ccccc1O | inactive and 4.35 µM (active) | inactive | inactive | inactive | inactive | inactive | inactive | inactive | inactive | inactive |
| NC(=O)c1ccc([N+](=O)[O-])cc1Cl | inactive | inactive | inactive | inactive | inactive | inactive | inactive | inactive | inactive | inactive |
| COC(=O)c1ccc(C=O)cc1 | inactive | inactive | inactive | inactive | inactive | inactive | inactive | inactive | inactive | inactive |
| COCC(C)N (configuration not stated) | inactive | inactive | inactive | inactive | inactive | inactive | inactive | inactive | inactive | inactive |
| COC(=O)C1CCC(C(=O)OC)CC1 (configuration not stated) | inactive | inactive | inactive | inactive | inactive | inactive | inactive | inactive | inactive | inactive |
| CC(=O)Oc1ccccc1C(=O)O | inactive | inactive | inactive | inactive | inactive | inactive | inactive | inactive | inactive | inactive |
| CC(=O)OC/C=C(C)/C=C/C=C(C)/C=C/C1=C(C)CCCC1(C)C | inactive | inactive | inactive | inactive | inactive | inactive | inactive | inactive | inactive | inactive |
| C=C(C)OC(C)=O | inactive | inactive | inactive | inactive | inactive | inactive | inactive | inactive | inactive | inactive |
| C#C[C@]1(O)CC[C@H]2[C@@H]3CCC4=CC(=O)CC[C@@H]4[C@H]3CC[C@@]21CC | inactive | inactive | inactive | inactive | inactive and 48.6 µM (active) | inactive | inactive | inactive | inactive | inactive |
| Cc1c(N(C)CS(=O)(=O)O)c(=O)n(-c2ccccc2)n1C | inactive | inactive | inactive | inactive | inactive | inactive | inactive | inactive | inactive | inactive |
| CCCCNC(=O)NS(=O)(=O)c1ccc(N)cc1 | inactive | inactive | inactive | inactive | inactive | inactive | inactive | inactive | inactive | inactive |
| CC(C)=CCC/C(C)=C/CO | inactive | inactive | inactive | inactive | inactive | – | inactive | inactive | inactive | inactive |
| COCCOCCOC | inactive | inactive | inactive | inactive | inactive | inactive | inactive | inactive | inactive | inactive |
| Cc1cccc(C)c1O | inactive | inactive | inactive | inactive | inactive | inactive | inactive | inactive | inactive | inactive |
| C=CCOC(=O)CC(C)C | inactive | inactive | inactive | inactive | inactive | inactive | inactive | inactive | inactive | inactive |
| CCCCOC(=O)CCCCCCCCC(=O)OCCCC | – | inactive | inactive | inactive | inactive | inactive | inactive | inactive | inactive | inactive |
| Cc1c(N(C)C)c(=O)n(-c2ccccc2)n1C | – | inactive | inactive | inactive | inactive | inactive | inactive | inactive | inactive | inactive |
| CCCCCCCCCCCCCCCCCC(=O)OCC(O)CO (configuration not stated) | – | inactive | inactive | inactive | inactive | inactive | inactive | inactive | inactive | inactive |
| O=C(OCc1ccccc1)c1ccccc1 | – | inactive | inactive | inactive | inactive | inactive | inactive | inactive | inactive | inactive |
| CC1=C(/C=C/C(C)=C/C=C/C(C)=C/C(=O)O)C(C)(C)CCC1 | – | inactive | inactive and 68.7 µM (active) | inactive | inactive | inactive and 27.3 µM (active) | inactive | inactive | inactive | inactive |
| N[C@@H](Cc1c[nH]c2ccc(O)cc12)C(=O)O | – | inactive | inactive | inactive | inactive | 26.6 µM (active) and 941 nM (active) | inactive | inactive | inactive | inactive |
| O=c1c(-c2ccc(O)cc2)coc2cc(O)cc(O)c12 | – | – | inactive | – | inactive | 5.96 µM (active) and 1.07 µM (active) and 8.63 µM (active) | inactive | inactive | inactive | inactive |

| SMILES | Potency [1] | Potency [2] | Potency [3] | Potency [4] | Potency [5] | Potency [6] | outcome [7] | outcome [8] | outcome [9] | outcome [10] |
| --- | --- | --- | --- | --- | --- | --- | --- | --- | --- | --- |
| CN(C)C=O | inactive | inactive | inactive | inactive | – | – | inactive | inactive | inactive | inactive |
| C[C@]12CC[C@@H]3c4ccc(O)cc4CC[C@H]3[C@@H]1CCC2=O | – | – | – | inactive | inactive | 13.3 µM (active) and 6.87 µM (active) | inactive | inactive | inactive | inactive |
| N[C@@H](Cc1c[nH]c2ccccc12)C(=O)O | – | – | inactive | inactive | inactive | inactive | inactive | inactive | inactive | inactive |
| CC(C)(C)CC(C)(C)c1ccc(O)c(-n2nc3ccccc3n2)c1 | – | inactive | 49.2 µM (active) and 48.6 µM (active) | inactive | inactive | 10.6 µM (active) and 24.7 µM (active) and 30.6 µM (active) | inactive | inactive | inactive | inactive |
| NC(N)=NC(N)=NCCc1ccccc1 | – | inactive | inactive | inactive | inactive | inactive | inactive | inactive | inactive | inactive |
| CCc1cc(C(N)=S)ccn1 | inactive | – | inactive | inactive | inactive | inactive | inactive | inactive | inactive | inactive |
| Nc1ccc(N=Nc2ccccc2)c(N)n1 | – | 11.9 µM (active) and 8.68 µM (active) and 9.69 µM (active) | inactive | 23.7 µM (active) and 54.8 µM (active) | inactive | 10.6 µM (active) and 30.8 µM (active) and 19.3 µM (active) | inactive | inactive | inactive | inactive |
| CCn1cc(C(=O)O)c(=O)c2ccc(C)nc21 | – | inactive | – | – | inactive | inactive | inactive | inactive | inactive | inactive |
| O=C(O)CN(CC(=O)O)CC(=O)O | inactive | inactive | inactive | inactive | – | – | inactive | inactive | inactive | inactive |
| COC(=O)c1ccc(O)cc1 | inactive | inactive | inactive | inactive | – | – | inactive | inactive | inactive | inactive |
| NC(=O)N1c2ccccc2C=Cc2ccccc21 | – | inactive | inactive | inactive | inactive | inactive | inactive | inactive | inactive | inactive |
| CC(C)(C)NCC(O)c1ccc(O)c(CO)c1 (configuration not stated) | inactive | inactive | inactive | – | inactive | inactive | inactive | inactive | inactive | inactive |
| CC(=O)/C=C/C1=C(C)CCCC1(C)C | – | inactive | inactive | inactive | inactive | – | inactive | inactive | inactive | inactive |
| O=C1OC(c2ccc(O)cc2)(c2ccc(O)cc2)c2ccccc21 | – | inactive | inactive | inactive | inactive | 21.1 µM (active) and 48.2 µM (active) and 68.6 µM (active) | inactive | inactive | inactive | inactive |
| COc1cc(O)c(C(=O)c2ccccc2)cc1S(=O)(=O)O | – | inactive | inactive | inactive | inactive | inactive | inactive | inactive | inactive | inactive |
| COC1=CC(=O)C[C@@H](C)[C@]12Oc1c(Cl)c(OC)cc(OC)c1C2=O | – | – | – | inactive | inactive | inactive | inactive | inactive | inactive | inactive |
| NCCNc1cccc2ccccc12 | – | inactive | inactive | inactive | inactive | – | inactive | inactive | inactive | inactive |
| c1ccc2[nH]c(-c3cscn3)nc2c1 | – | – | inactive | inactive | inactive | – | inactive | inactive | inactive | inactive |
| NC(=O)N/N=C/c1ccc([N+](=O)[O-])o1 | inactive | inactive | inactive | – | inactive | 15.4 µM (active) | inactive | inactive | inactive | inactive |
| Cc1cnc(NC(=O)C2=C(O)c3ccccc3S(=O)(=O)N2C)s1 | inactive | inactive | inactive | – | inactive | – | inactive | inactive | inactive | inactive |
| COc1cc2c(c(OC)c1OC)-c1ccc(OC)c(=O)cc1[C@@H](NC(C)=O)CC2 | – | 266 nM (active) and 48 nM (active) and 54.5 nM (active) | inactive | 335 nM (active) and 9.6 nM (active) and 7.7 nM (active) | inactive | 3.35 µM (active) and 1.52 µM (active) and 1.37 µM (active) | inactive | inactive | inactive | inactive |
| CN/C(=C\[N+](=O)[O-])NCCSCc1ccc(CN(C)C)o1 | inactive | inactive | inactive | – | inactive | inactive | inactive | inactive | inactive | inactive |
| Cn1cnc2c1c(=O)[nH]c(=O)n2C | – | inactive | inactive | inactive | inactive | inactive | inactive | inactive | inactive | inactive |

— PubChem BioAssay (Tox21)
